# This is one part of a sample in which the strongest signals are shown more often than they occur.
# Experiments:
# Assay in all cases: glycan array binding signal (z-score within array); higher = stronger binding
# Settings in all cases: glycan notation: IUPAC condensed, linker removed
# [1] = molecular target: Fuc(a1-2)Gal(b1-3)GlcNAc(b1-2)Man(a1-3)[Fuc(a1-2)Gal(b1-3)GlcNAc(b1-2)Man(a1-6)]Man(b1-4)GlcNAc(b1-4)[Fuc(a1-6)]GlcNAc
# Procedure, shortened: (§1)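 The Consortium for Functional Glycomics database supplied 3228 glycan arrays, of which those lacking an available protein sequence were dropped. The binding signal, a within-array Z-score, was averaged across arrays of the same protein sequence and across linkers. Negative scores can be read as non-binding.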
# [2] = molecular target: Fuc(a1-2)Gal(b1-4)[Fuc(a1-3)]GlcNAc(b1-2)[Fuc(a1-2)Gal(b1-4)[Fuc(a1-3)]GlcNAc(b1-4)]Man(a1-3)[Fuc(a1-2)Gal(b1-4)[Fuc(a1-3)]GlcNAc(b1-2)Man(a1-6)]Man(b1-4)GlcNAc(b1-4)GlcNAc
# Procedure, shortened: as §1
# [3] = molecular target: Fuc(a1-2)[Gal(a1-3)]Gal(b1-3)GalNAc
# Procedure, shortened: as §1
# [4] = molecular target: Fuc(a1-2)[Gal(a1-3)]Gal(b1-4)GlcNAc(b1-6)GalNAc
# Procedure, shortened: as §1
# [5] = molecular target: Fuc(a1-2)[GalNAc(a1-3)]Gal(b1-4)GlcNAc
# Procedure, shortened: as §1
# [6] = molecular target: Fuc(a1-3)[GalNAc(b1-4)]GlcNAc
# Procedure, shortened: as §1
# [7] = molecular target: Gal(a1-3)Gal(b1-3)GlcNAc(b1-6)GalNAc
# Procedure, shortened: as §1
# [8] = molecular target: Gal(a1-3)Gal(b1-3)[Fuc(a1-4)]GlcNAc(b1-2)Man(a1-3)[Gal(a1-3)Gal(b1-3)[Fuc(a1-4)]GlcNAc(b1-2)Man(a1-6)]Man(b1-4)GlcNAc(b1-4)GlcNAc
# Procedure, shortened: as §1
# [9] = molecular target: Gal(a1-3)Gal(b1-4)GlcNAc(b1-6)GalNAc
# Procedure, shortened: as §1
# [10] = molecular target: Gal(a1-3)Gal(b1-4)[Fuc(a1-3)]GlcNAc
# Procedure, shortened: as §1
# [11] = molecular target: Gal(a1-4)Gal(b1-4)GlcNAc(b1-2)Man(a1-3)[Gal(a1-4)Gal(b1-4)GlcNAc(b1-2)Man(a1-6)]Man(b1-4)GlcNAc(b1-4)GlcNAc
# Procedure, shortened: as §1
# [12] = molecular target: Gal(b1-3)GalNAc(a1-3)[Fuc(a1-2)]Gal(b1-4)GlcNAc
# Procedure, shortened: as §1
# [13] = molecular target: Gal(b1-3)GlcNAc(a1-6)Gal(b1-4)GlcNAc
# Procedure, shortened: as §1
# Gal(b1-4)Gal = molecular target: Gal(b1-4)Gal
# Procedure, shortened: as §1
# Gal(b1-4)Glc = molecular target: Gal(b1-4)Glc
# Procedure, shortened: as §1
# [14] = molecular target: Gal(b1-4)GlcNAc(b1-2)[Gal(b1-4)GlcNAc(b1-4)]Man(a1-3)[GlcNAc(b1-4)][Gal(b1-4)GlcNAc(b1-2)Man(a1-6)]Man(b1-4)GlcNAc(b1-4)GlcNAc
# Procedure, shortened: as §1
# [15] = molecular target: Gal(b1-4)GlcNAc(b1-3)Gal(b1-4)GlcNAc(b1-2)[Gal(b1-4)GlcNAc(b1-3)Gal(b1-4)GlcNAc(b1-6)]Man(a1-6)[Gal(b1-4)GlcNAc(b1-3)Gal(b1-4)GlcNAc(b1-2)Man(a1-3)]Man(b1-4)GlcNAc(b1-4)GlcNAc
# Procedure, shortened: as §1
# [16] = molecular target: Gal(b1-4)GlcNAc(b1-6)GalNAc
# Procedure, shortened: as §1
# Gal3S4S(b1-4)GlcNAc = molecular target: Gal3S4S(b1-4)GlcNAc
# Procedure, shortened: as §1
# Gal6S(b1-4)GlcNAc6S = molecular target: Gal6S(b1-4)GlcNAc6S
# Procedure, shortened: as §1
# [17] = molecular target: GalNAc(b1-3)Gal(a1-4)Gal(b1-4)GlcNAc(b1-3)Gal(b1-4)Glc
# Procedure, shortened: as §1
# [18] = molecular target: GalNAc(b1-4)GlcNAc(b1-2)Man
# Procedure, shortened: as §1
# GlcA(b1-3)GlcNAc = molecular target: GlcA(b1-3)GlcNAc
# Procedure, shortened: as §1
# [19] = molecular target: GlcNAc(b1-2)[GlcNAc(b1-4)]Man(a1-3)[GlcNAc(b1-4)][GlcNAc(b1-2)Man(a1-6)]Man(b1-4)GlcNAc(b1-4)GlcNAc
# Procedure, shortened: as §1
# [20] = molecular target: GlcNAc(b1-3)Gal(b1-4)GlcNAc(b1-2)Man(a1-3)[GlcNAc(b1-3)Gal(b1-4)GlcNAc(b1-2)Man(a1-6)]Man(b1-4)GlcNAc(b1-4)[Fuc(a1-6)]GlcNAc
# Procedure, shortened: as §1
# [21] = molecular target: GlcNAc(b1-3)Gal(b1-4)GlcNAc(b1-2)[GlcNAc(b1-3)Gal(b1-4)GlcNAc(b1-6)]Man(a1-6)[GlcNAc(b1-3)Gal(b1-4)GlcNAc(b1-2)Man(a1-3)]Man(b1-4)GlcNAc(b1-4)GlcNAc
# Procedure, shortened: as §1
# [22] = molecular target: GlcNAc(b1-3)Gal(b1-4)GlcNAc(b1-3)Gal(b1-4)GlcNAc(b1-2)Man(a1-3)[GlcNAc(b1-3)Gal(b1-4)GlcNAc(b1-3)Gal(b1-4)GlcNAc(b1-2)Man(a1-6)]Man(b1-4)GlcNAc(b1-4)GlcNAc
# Procedure, shortened: as §1
# [23] = molecular target: GlcNAc(b1-3)Gal(b1-4)GlcNAc(b1-3)Gal(b1-4)GlcNAc(b1-2)Man(a1-3)[GlcNAc(b1-3)Gal(b1-4)GlcNAc(b1-3)Gal(b1-4)GlcNAc(b1-2)Man(a1-6)]Man(b1-4)GlcNAc(b1-4)[Fuc(a1-6)]GlcNAc
# Procedure, shortened: as §1
# [24] = molecular target: GlcNAc(b1-3)Gal(b1-4)GlcNAc(b1-3)Gal(b1-4)GlcNAc(b1-3)Gal(b1-4)GlcNAc(b1-2)Man(a1-3)[GlcNAc(b1-3)Gal(b1-4)GlcNAc(b1-3)Gal(b1-4)GlcNAc(b1-3)Gal(b1-4)GlcNAc(b1-2)Man(a1-6)]Man(b1-4)GlcNAc(b1-4)[Fuc(a1-6)]GlcNAc
# Procedure, shortened: as §1
# [25] = molecular target: GlcNAc(b1-4)GlcNAc(b1-4)GlcNAc
# Procedure, shortened: as §1
# [26] = molecular target: Man(a1-2)Man(a1-6)[Man(a1-3)]Man(a1-6)[Man(a1-2)Man(a1-2)Man(a1-3)]Man
# Procedure, shortened: as §1
# [27] = molecular target: Man(a1-3)[Man(a1-6)]Man(a1-6)[Man(a1-3)]Man
# Procedure, shortened: as §1
# [28] = molecular target: Neu5Ac(a2-3)Gal(b1-3)GlcNAc(b1-3)Gal(b1-4)GlcNAc
# Procedure, shortened: as §1
# [29] = molecular target: Neu5Ac(a2-3)Gal(b1-3)GlcNAc6S
# Procedure, shortened: as §1
# [30] = molecular target: Neu5Ac(a2-3)Gal(b1-4)GlcNAc(b1-2)Man(a1-3)[Neu5Ac(a2-3)Gal(b1-4)GlcNAc(b1-2)Man(a1-6)]Man(b1-4)GlcNAc(b1-4)GlcNAc
# Procedure, shortened: as §1
# [31] = molecular target: Neu5Ac(a2-3)Gal(b1-4)GlcNAc(b1-3)Gal(b1-4)GlcNAc(b1-3)GalNAc
# Procedure, shortened: as §1
# [32] = molecular target: Neu5Ac(a2-3)Gal(b1-4)GlcNAc(b1-3)GalNAc
# Procedure, shortened: as §1
# [33] = molecular target: Neu5Ac(a2-3)Gal(b1-4)GlcNAc(b1-6)[Gal(b1-3)]GalNAc
# Procedure, shortened: as §1
# [34] = molecular target: Neu5Ac(a2-6)Gal(b1-4)GlcNAc(b1-2)Man(a1-6)[Gal(b1-4)GlcNAc(b1-2)Man(a1-3)]Man(b1-4)GlcNAc(b1-4)GlcNAc
# Procedure, shortened: as §1
# [35] = molecular target: Neu5Ac(a2-6)Gal(b1-4)GlcNAc(b1-2)Man(a1-6)[GlcNAc(b1-2)Man(a1-3)]Man(b1-4)GlcNAc(b1-4)GlcNAc
# Procedure, shortened: as §1
# [36] = molecular target: Neu5Ac(a2-8)Neu5Ac(a2-3)Gal(b1-3)GalNAc(b1-4)[Neu5Ac(a2-3)]Gal(b1-4)Glc
# Procedure, shortened: as §1
# [37] = molecular target: Neu5Ac(a2-8)Neu5Ac(a2-3)Gal(b1-4)Glc
# Procedure, shortened: as §1
# [38] = molecular target: Neu5Ac(a2-8)Neu5Ac(a2-8)Neu5Ac(a2-3)[Gal(b1-3)GalNAc(b1-4)]Gal(b1-4)Glc
# Procedure, shortened: as §1
# [39] = molecular target: Neu5Ac(a2-8)Neu5Ac(a2-8)Neu5Ac(a2-3)[GalNAc(b1-4)]Gal(b1-4)Glc
# Procedure, shortened: as §1
# [40] = molecular target: Neu5Gc(a2-3)Gal(b1-3)GlcNAc
# Procedure, shortened: as §1
# [41] = molecular target: Neu5Gc(a2-8)Neu5Ac(a2-3)Gal(b1-4)GlcNAc
# Procedure, shortened: as §1
binder,measurement,setting,value
Lb MiSSP8 (Laccaria bicolor) (protein) MYFHTLFACATLMLITTAHASPTVINSLDSRKADLNGDVEARHAADWRRDSDWRRDSDWRRDSDWRRDSD,glycan array binding signal (z-score),[1],1.26
same,glycan array binding signal (z-score),[2],1.27
same,glycan array binding signal (z-score),[3],0.371
same,glycan array binding signal (z-score),[4],-0.53
same,glycan array binding signal (z-score),[5],-0.502
same,glycan array binding signal (z-score),[6],1.06
same,glycan array binding signal (z-score),[7],-0.806
same,glycan array binding signal (z-score),[8],1.55
same,glycan array binding signal (z-score),[9],-0.599
same,glycan array binding signal (z-score),[10],-0.488
same,glycan array binding signal (z-score),[11],10.8
same,glycan array binding signal (z-score),[12],-0.267
same,glycan array binding signal (z-score),[13],-0.136
same,glycan array binding signal (z-score),Gal(b1-4)Gal,-3.19
same,glycan array binding signal (z-score),Gal(b1-4)Glc,0.702
same,glycan array binding signal (z-score),[14],-0.274
same,glycan array binding signal (z-score),[15],2.86
same,glycan array binding signal (z-score),[16],-0.433
same,glycan array binding signal (z-score),Gal3S4S(b1-4)GlcNAc,-0.771
same,glycan array binding signal (z-score),Gal6S(b1-4)GlcNAc6S,-0.571
same,glycan array binding signal (z-score),[17],4.15
same,glycan array binding signal (z-score),[18],-0.744
same,glycan array binding signal (z-score),GlcA(b1-3)GlcNAc,3.78
same,glycan array binding signal (z-score),[19],-0.64
same,glycan array binding signal (z-score),[20],2.31
same,glycan array binding signal (z-score),[21],0.54
same,glycan array binding signal (z-score),[22],2.57
same,glycan array binding signal (z-score),[23],2.43
same,glycan array binding signal (z-score),[24],2.57
same,glycan array binding signal (z-score),[25],0.319
same,glycan array binding signal (z-score),[26],-0.578
same,glycan array binding signal (z-score),[27],2.36
same,glycan array binding signal (z-score),[28],-0.868
same,glycan array binding signal (z-score),[29],-0.226
same,glycan array binding signal (z-score),[30],-0.578
same,glycan array binding signal (z-score),[31],-0.343
same,glycan array binding signal (z-score),[32],-0.122
same,glycan array binding signal (z-score),[33],3.01
same,glycan array binding signal (z-score),[34],-0.606
same,glycan array binding signal (z-score),[35],-0.668
same,glycan array binding signal (z-score),[36],-0.336
same,glycan array binding signal (z-score),[37],-0.744
same,glycan array binding signal (z-score),[38],1.08
same,glycan array binding signal (z-score),[39],-0.82
same,glycan array binding signal (z-score),[40],-0.571
same,glycan array binding signal (z-score),[41],-0.958

# Reference: the supplement of paper PMC8728848
